PubChem BioAssay (NCI)
The panel holds about 79,000 compounds, 15% with a hit somewhere; the sample as a whole holds those more often. No stated cut-off is given here; in the data, active means growth inhibition above about 70%; inactive means the rest. Where a SMILES comes first, the peptide text is derived from it.

Legend:
[1] = NCI Yeast Anticancer Drug Screen. Data for the rad50 strain (AID 155);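 further: 0% = growth of vehicle-only cultures of the same strain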; settings: S. cerevisiae rad50 strain growth inhibition; at 50.0 µM; hits give high values
How it was run: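 Inhibition values express reduced yeast growth in compound-treated cultures relative to vehicle-treated controls.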

[2] = NCI Yeast Anticancer Drug Screen. Data for the mec2-1 strain (AID 157); settings: S. cerevisiae mec2-1 strain, at 50.0 µM, hits give high values
How it was run: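 Compounds were applied to mec2-1 yeast cells. Their growth was then compared with that of vehicle-treated cultures to give growth inhibition.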

[3] = NCI Yeast Anticancer Drug Screen. Data for the sgs1 mgt1 strain (AID 161);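 further: 0% = growth of cultures given vehicle only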; settings: S. cerevisiae sgs1 mgt1 strain, at 50.0 µM, hits give high values
How it was run: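 Yeast cells carrying a defined DNA-repair defect were exposed to test compounds. Growth inhibition was measured relative to vehicle-treated controls.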

[4] = NCI Yeast Anticancer Drug Screen. Data for the cln2 rad14 strain (AID 165);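 further: 0% = growth equal to vehicle treated cultures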; settings: S. cerevisiae cln2 rad14 strain, at 50.0 µM, hits give high values
How it was run: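 Strain: cln2 rad14 yeast, altered in cell cycle control and DNA damage repair. Read-out: growth inhibition vs vehicle.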

[5] = NCI Yeast Anticancer Drug Screen. Data for the bub3 strain (AID 167); settings: S. cerevisiae bub3 mutant strain, at 50.0 µM, hits give high values
How it was run: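 Steps: expose the mutant yeast strain to compound; grow alongside vehicle-treated cultures; measure growth; express inhibition against the vehicle cultures.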

[6] = NCI Yeast Anticancer Drug Screen. Data for the mlh1 rad18 strain (AID 175); settings: S. cerevisiae mlh1 rad18 strain growth inhibition; at 50.0 µM; hits give high values
How it was run: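 A repair-deficient yeast strain is exposed to test compound, and growth is scored relative to vehicle-treated controls.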

Measured: growth inhibition

CCCCC(N)=O
inactive: [1] -21.9% | [2] -9.05% | [3] 9.8% | [4] 5.7% | [5] -5.2% | [6] 4.3%

CC(=O)Nc1cc(Cl)cc2c1[nH]c(=O)c1ccccc12
inactive: [1] 9.75% | [2] 5.35% | [3] -2% | [4] -7% | [5] 9.25% | [6] 1.05%

CS1(=O)=NC(=O)C(N2C(=O)c3ccccc3C2=O)CC1 (stereo unspecified)
inactive: [1] 0.6% | [2] 4.9% | [3] -0.95% | [4] -17.4% | [5] 13.2% | [6] 5.5%

O=C1CN(c2cccc(Cl)c2)C(=O)CN1CCN1CC(=O)N(c2cccc(Cl)c2)CC1=O
inactive: [1] -35.2% | [2] -11.7% | [3] -19.6% | [4] -7.8% | [5] -37.5% | [6] -32.2%

CCN(CC)CCn1c(=O)c2c(ncn2C)n(C)c1=O
inactive: [1] -5.55% | [2] -22.7% | [3] 12.6% | [4] -36.3% | [5] 11.8% | [6] -15.6%

COc1ccc2c(c1)c1ccc3c(c1n2C)C(=O)C=CC3=O
inactive: [1] 8.4% | [2] -1.6% | [3] 43% | [4] 11% | [5] 4.8% | [6] 15.7%

COc1ccc(C2CC(C)(O)Oc3cc4c(cc32)OCO4)cc1 (stereo unspecified)
inactive: [1] 47.5% | [2] 26.3% | [3] 13.7% | [4] 43.6% | [5] 44.9% | [6] 27.1%

CC(=NNC(=S)Nc1ccccc1)c1cccc(C(C)=NNC(=S)Nc2ccccc2)n1
inactive: [1] -7.4% | [2] -7.55% | [3] -0.8% | [4] 2.65% | [5] -2.3% | [6] 6.4%

CC(C)CC(NC(=O)C(Cc1ccccc1)NC(=O)CNC(=O)CN)C(=O)O (stereo unspecified) (H-GGFL-OH; configuration not given here)
inactive: [1] -1.55% | [2] -4.05% | [3] -11.4% | [4] -5.05% | [5] -1.9% | [6] -12.4%

O=C1c2ccccc2Cc2ccccc21
inactive: [1] 3.5% | [2] 7.75% | [3] -1.7% | [4] -19.4% | [5] 16.4% | [6] 7.55%

CN1CCC(CC(O)(c2ccccc2)C2CCCCC2)C1 (stereo unspecified)
inactive: [1] -5.9% | [2] -14.1% | [3] -2.3% | [4] -24.4% | [5] 4.2% | [6] -20.9%

CCSc1nnc(-c2ccccc2)nc1Cc1ccc(OC)cc1
inactive: [1] -38.2% | [2] -13.2% | [3] -62.7% | [4] -12.8% | [5] -30.5% | [6] -39.5%

O=S1(=O)C2CCC(Br)C1CCC2Br (stereo unspecified)
inactive: [1] 9.65% | [2] 13.8% | [3] 7.65% | [4] 14.2% | [5] -2.65% | [6] 10.9%

[Cl][Pt+2][Cl].[NH-]C(CO)C([NH-])CO (stereo unspecified)
inactive: [1] 32.4% | [2] -47.9% | [3] -10.3% | [4] -15.8% | [5] -27.9% | [6] -61.5%

Cc1ccc(N2C(=O)/C(=C/c3ccc(N(CCC#N)CCC#N)cc3C)N=C2c2cc([N+](=O)[O-])ccc2Cl)cc1
inactive: [1] 8.85% | [2] 14.5% | [3] 32.6% | [4] 35.2% | [5] 30.4% | [6] 19.9%

C=CCOC(=O)Nc1cc(Cl)ccc1C
inactive: [1] 3.9% | [2] 1.2% | [3] -8.5% | [4] -9.25% | [5] -1.55% | [6] -9.8%

CC(C)CCC(=O)OC/C(=N\Nc1ccc([N+](=O)[O-])cc1[N+](=O)[O-])c1ccc(-c2ccccc2)cc1
inactive: [1] -17.7% | [2] 12.5% | [3] -15.8% | [4] -35.6% | [5] 1.9% | [6] 14.8%

N#CCCN(CCC#N)c1ccc(C=Nc2ccc(F)cc2)cc1
inactive: [1] 20% | [2] 9.65% | [3] 11.9% | [4] 15.8% | [5] 18.5% | [6] 45.2%

O=C(Nc1cccc(Cl)c1)OC1C=CCC1 (stereo unspecified)
inactive: [1] 3.4% | [2] 1.75% | [3] 2.65% | [4] -20.1% | [5] -2.15% | [6] -15.5%

CS(=O)(=O)Oc1ncc(Cl)cc1Cl
inactive: [1] -15.4% | [2] 2% | [3] -1.85% | [4] 14.5% | [5] 1.35% | [6] -8.1%

Cc1ccc2c(c1)C(O)(CC(=O)c1ccccc1)C(=O)N2 (stereo unspecified)
inactive: [1] 35.4% | [2] 0.55% | [3] 7% | [4] -47.9% | [5] -6.6% | [6] 1.35%
